Results on 40 compounds are retold here after PubChem BioAssay (NCATS).

“And” between values parts separate entries of the source, which are not always exact repeats. Equal values may be shown once. The source made the active and inactive calls. A call without a number means that no potency is given here. Calls come from the whole dose curve; as a rule, active = well fitted inhibition curve with a large enough effect; inconclusive = small, poorly fitted or top-dose-only effect; inactive = no such curve, though single readings can be large or run the other way.
Potency is the fitted concentration of half-maximal effect.

This experiment can be described thus: qHTS assay for measurement of the activity of small molecule inhibitors on Zika virus induced Caspase-3 activity in human astrocytoma cells (AID 1224859). As to conditions: SNB-19 ZIKV-induced caspase-3/7, luminescence, 6 h; series mostly up to 45.7 µM. The source says: National Center for Advancing Translational Sciences [NCATS]
Johns Hopkins University School of Medicine
Increase in the Caspase-3 activity indicates an activation of apoptosis cell death pathway caused by Zika virus infection in certain types of neuronal cells including human neural progenitor cells (hNPCs), astrocytes, and astrocytoma cell line (SNB-19). This cell-based caspase-3 activity assay measures the increased caspase-3 activity in the astrocytoma cell line (SNB-19) after a 6-hour Zika virus infection with a luminescence readout. A decrease in the luminescence signal in this assay by small molecule treatment indicates an inhibitory effect of that small molecule on the Zika virus induced caspase-3 activity that may correlate with its effect on reduction of Zika virus caused cell death.
The medium for SNB-19 cells is composed of RPMI 1640 (ATCC, Cat.# 30-2001), 10% fetal bovine serum (FBS) (GE healthcare Life Sciences, Cat.# SH30071.03), and 1% Pen/Strep (Gibco, Cat.# 15140-122). A Caspase-Glo 3/7 assay kit (catalog number G8092; Promega, Madison, WI) was used to detect caspase-3 activity induced by Zika virus infection in human cells. The reagent mixture was reconstituted as described in the protocol from the manufacturer. Polystyrene tissue culture treated and PDL coated white plates were obtained from Greiner Bio-One (Monroe, NC). Cells were seeded in 384- or 1536-well assay plates and cultured at 37 C with 5% CO2 for 16 to 20 hours. The typical cell seeding density in the 1536-well plate assay is 250 cells/well in 3ul medium for SNB-19 cells in tissue culture treated plates. Compounds were added to cells and incubated for one hour before addition of ZIKV solution to cells (2 FFU/cell). After incubation at 37 C with 5% CO2 for 6 hours, the reagent mixture of Caspase-Glo 3/7 assay kit was added to each well, followed by incubation at room temperature for 30 minutes. The luminescence intensity of the assay plates was measured using a ViewLux plate reader (PerkinElmer). Data were normalized by using the cell-containing wells without ZIKV as a negative control (0% induction of caspase 3/7 activity) and wells containing ZIKV infected cells (Caspase-3 activity induced) as a positive control (100% induction of caspase 3 activity). The percentage inhibitions of the increased Caspase-3 activity by small molecule inhibitors were then calculated.
In general terms: Quantitative high-throughput screening tests each substance at several concentrations.
`CC(C)NCC(O)c1ccc(O)c(O)c1` (stereo not given): the Potency result is “inactive”. With `CN1CCN(CCCN2c3ccccc3Sc3ccc(Cl)cc32)CC1`, the Potency result is “inactive”. To `COc1ccccc1OCCNCC(O)COc1cccc2[nH]c3ccccc3c12` (stereo not given) belongs “inactive”; to `Clc1ccc(C(c2ccccc2Cl)C(Cl)Cl)cc1` (stereo not given), “inactive”.

For `COc1ccc2c(c1)c(CC(=O)O)c(C)n2C(=O)c1ccc(Cl)cc1`, the Potency result was “inactive”. Turning to `NCCCCCC(=O)O`, the Potency result is “inactive”. On to `CC#C[C@]1(O)CC[C@H]2[C@@H]3CCC4=CC(=O)CCC4=C3[C@@H](c3ccc(N(C)C)cc3)C[C@@]21C`, for which the Potency result is “inactive”. The entry for `CC(C(=O)O)c1cccc(C(=O)c2ccccc2)c1` (stereo not given) is “inactive”; for `COc1ccccc1OCC(O)CN1CCN(CC(=O)Nc2c(C)cccc2C)CC1` (stereo not given) it is “inactive”. The entry for `CN1C(C(=O)Nc2ccccn2)=C(O)c2ccccc2S1(=O)=O` is “inactive”; for `C[C@](N)(Cc1ccc(O)c(O)c1)C(=O)O` it is “inactive”; for `Nc1ccn([C@H]2CC[C@@H](CO)O2)c(=O)n1` it is “inactive”. In the case of `CC1(CN2CCC(n3c(=O)[nH]c4ccccc43)CC2)OCc2ccccc2-n2cccc21` (stereo not given), the Potency result is “inactive”. As to `O=C(CCCN1CCC(O)(c2ccc(Cl)cc2)CC1)c1ccc(F)cc1`, the Potency result is “inactive”. `CC(C)Cc1ccc(C(C)C(=O)O)cc1` (stereo not given): the Potency entry is “inactive”. To `CC(COc1ccccc1)N(CCCl)Cc1ccccc1` (stereo not given) belongs “inactive”; to `CC(C)(Oc1ccc(C2CC2(Cl)Cl)cc1)C(=O)O` (stereo not given), “inactive”. Consider `CC12CC3CC(C)(C1)CC(N)(C3)C2`, for which the Potency entry was “inactive”. As to `CCC1(C)CC(=O)NC1=O` (stereo not given), the Potency result was “inactive”. To `O=C1N(c2ccccc2)c2ccccc2C1(Cc1ccncc1)Cc1ccncc1` belongs “inactive”. To `NS(=O)(=O)c1cc2c(cc1Cl)NCNS2(=O)=O` belongs “inactive”; to `Clc1ccc2nsnc2c1NC1=NCCN1`, “inactive”.

`Cc1cc(C(C)(C)C)cc(C)c1CC1=NCCN1`: the Potency result is “inactive”. To `CN(Cc1cnc2nc(N)nc(N)c2n1)c1ccc(C(=O)N[C@@H](CCC(=O)O)C(=O)O)cc1` belongs “inactive”. To `NC(=O)OCC(COC(N)=O)c1ccccc1` belongs “inactive”; to `CNCCCC12CCC(c3ccccc31)c1ccccc12`, “inactive”; to `O=C1Cc2cc(CCN3CCN(c4nsc5ccccc45)CC3)c(Cl)cc2N1`, “inactive”. Take `O=C(Nc1ccc([N+](=O)[O-])cc1Cl)c1cc(Cl)ccc1O`: the Potency is 2.82 µM (active) and 1.18 µM (active) and 1 µM (active). As to `Nc1nc2c(ncn2COC(CO)CO)c(=O)[nH]1`, the Potency entry is “inactive”. The entry for `CCc1cccc2c3c([nH]c12)C(CC)(CC(=O)O)OCC3` (stereo not given) is “inactive”; for `NCCc1cnc[nH]1` it is “inactive”.

Take `CC(CCc1ccc(O)cc1)NCCc1ccc(O)c(O)c1` (stereo not given): the Potency entry was “inactive”. Consider `Nc1nnc(-c2cccc(Cl)c2Cl)c(N)n1`, for which the Potency result is “inactive”. On to `Cn1cnc2c1c(=O)[nH]c(=O)n2C`, for which the Potency entry is “inactive”. The entry for `CC[N+](CC)(CC)CCOc1cccc(OCC[N+](CC)(CC)CC)c1OCC[N+](CC)(CC)CC` is “inactive”; for `Fc1ccc([C@@H]2CCNC[C@H]2COc2ccc3c(c2)OCO3)cc1` it is “inactive”; for `CC1(C)O[C@H]2CC(=O)OC[C@]23[C@H]2CC[C@@]4(C)[C@H](c5ccoc5)OC(=O)[C@H]5O[C@]54[C@]2(C)C(=O)C[C@@H]13` it is “inactive”. To `Cc1cn([C@H]2C[C@H](N=[N+]=[N-])[C@@H](CO)O2)c(=O)[nH]c1=O` belongs “inactive”; to `CC(C)C(=O)Nc1ccc([N+](=O)[O-])c(C(F)(F)F)c1`, “inactive”. To `CC(C)NCC(O)COc1ccc(CCOCC2CC2)cc1` (stereo not given) belongs “inactive”.
